# Only a selection was taken, and hits are over-represented in it overall.
# ID4 SMM: binders of human ID4 protein; AID 624137; small molecule microarray, Flag-ID4 binding, fluorescence F/B; calls only; actives 1.2% (n = 31,000); call rule not given here;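 also: a binder raises fluorescence above local background on the spot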
# Target sequence (P47928 whole entry, looked up): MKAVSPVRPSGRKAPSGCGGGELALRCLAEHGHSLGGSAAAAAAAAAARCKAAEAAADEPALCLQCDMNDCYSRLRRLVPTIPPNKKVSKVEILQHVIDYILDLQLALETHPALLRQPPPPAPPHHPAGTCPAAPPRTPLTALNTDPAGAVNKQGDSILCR
# * = called active by the depositor; i = inactive; + = active, no number.
SMILES,ID4 SMM
Cc1cc2oc(C(=O)Nc3nnc(SCc4ccccc4)s3)c(C)c2cc1C,i
O=C(COc1ccc(C2CCCCC2)cc1)Nc1cccc2ncccc12,i
COc1ccc(NC(=O)CN(C)S(=O)(=O)c2ccc(Br)cc2)c([N+](=O)[O-])c1,i
CC/C=C\C/C=C\C/C=C\CCCCCCCC(=O)O,+
O=C(NCc1ccc(F)cc1)[C@@H]1C[C@@H]2C(=O)N3CCC[C@H]3C(=O)N2[C@@H]1c1ccc(O)cc1,i
O=C(COc1ccc(I)cc1)NCc1ccco1,i
Cc1ccc(NC(=O)CSc2nnnn2-c2ccc(F)cc2)cc1C,i
COc1ccc(S(=O)(=O)N[C@@H]2CCCN(Cc3cccc(OCCO)c3)C2)cc1,i
CNC[C@@H]1Oc2ccc(NC(=O)CCN3CCOCC3)cc2CC(=O)N([C@@H](C)CO)C[C@@H]1C,i
COc1ccc(OC)c(NC(=O)CN(c2ccc(F)c(Cl)c2)S(C)(=O)=O)c1,i
COc1ccccc1OCC(=O)Nc1ccc(-c2nc3ccc(C)cc3[nH]2)cc1,i
C=CCN1CCN(c2nc3ccccc3nc2C#N)CC1,+
C[C@H]1CCCCO[C@@H](CN(C)Cc2ccc(C(=O)O)cc2)[C@@H](C)CN([C@@H](C)CO)C(=O)c2cc(NS(=O)(=O)c3ccccc3)ccc2O1,+
CCn1c(SCC(=O)Nc2ccc([N+](=O)[O-])cc2C)nnc1-c1ccc(Cl)cc1,i
CCCOc1ccc(Oc2nc(NC(C)(C)C)nc(N3CCOCC3)n2)nn1,i
CC(=O)NCCCC[C@@H]1NC(=O)[C@H]2C[C@@H](C(=O)NCCCCCCNC(=O)CS)[C@@H](c3ccc(O)cc3)N2C1=O,i
Cc1ccc(CCC(=O)Nc2ccccc2)o1,i
COc1cccc(-c2cnc3c(c2)C(=O)N([C@H](C)CO)C[C@@H](C)[C@H](CN(C)Cc2cccnc2)O3)c1,+
O=C(O)C1CC=CCC1C(=O)Nc1ccc(S(=O)(=O)N2CCc3ccccc32)cc1 (stereo not drawn),i
O=C(CSc1nc2ccccc2[nH]1)Nc1ccc(I)cc1,i
COc1ccc(C#Cc2ccc3c(c2)[C@]2(C(=O)N3)[C@H](C(=O)O)[C@H]3C(=O)O[C@H](c4ccccc4)[C@H](c4ccccc4)N3[C@@H]2c2ccc(O)cc2)cc1,i
Cc1noc(C)c1NC(=O)N(C)C[C@H]1Oc2ccc(NC(=O)NC(C)C)cc2CC(=O)N([C@H](C)CO)C[C@H]1C,i
O=[N+]([O-])c1cccc(-c2nn(-c3ccccc3)cc2CNCc2ccccc2)c1,i
CNC[C@H]1Oc2ccc(NC(=O)c3ccncc3)cc2CC(=O)N([C@H](C)CO)C[C@@H]1C,i
COc1ccc(NC(=O)c2ccc(OC(C)C(=O)O)cc2)cc1Cl (stereo not drawn),+
SMILES,ID4 SMM
Cc1cc(O)c(Cc2c(O)cc(C)c(C=O)c2O)c(O)c1C,i
Cc1ccccc1NC(=O)COc1ccc(-c2nc3sc4c(c3c(=O)[nH]2)CCCC4)cc1,i
C[C@@H]1CCCCO[C@H](CN(C)S(=O)(=O)c2cn(C)cn2)[C@H](C)CN([C@H](C)CO)C(=O)c2cc(NS(C)(=O)=O)ccc2O1,+
CCOC(=O)c1c(NC(=O)c2nc3nc(C)cc(C(F)F)n3n2)sc2c1CCCC2,i
CCn1c(SCC(=O)Nc2ccc(C(N)=O)cc2)nnc1-c1ccco1,i
CNC[C@@H]1Oc2ccc(NC(=O)c3ccncc3)cc2CC(=O)N([C@@H](C)CO)C[C@H]1C,+
CC/C=C\C/C=C\C/C=C\CCCCCCCCCCCC(=O)O,i
COc1ccc(C)cc1N(CC(=O)Nc1c(C)n(C)n(-c2ccccc2)c1=O)S(C)(=O)=O,i
C[C@@H]1CN([C@@H](C)CO)C(=O)c2cc(NS(C)(=O)=O)ccc2O[C@@H](C)CCCCO[C@@H]1CN(C)C(=O)Nc1ccccc1,+
C[C@@H]1CCCCO[C@H](CN(C)S(=O)(=O)c2cn(C)cn2)[C@@H](C)CN([C@H](C)CO)C(=O)c2cc(NS(C)(=O)=O)ccc2O1,i
CC(C)CC(NS(=O)(=O)c1ccc(C(C)(C)C)cc1)C(=O)O (stereo not drawn),i
COC(=O)c1ccc(NC(=O)CN(C)S(=O)(=O)c2ccccc2)cc1,i
Cc1cccc(NC(c2ccc([N+](=O)[O-])cc2)c2ccc3ccc(C)nc3c2O)n1 (stereo not drawn),i
COCCOC(=O)N1C(=O)[C@@]2(c3cc(C#CCC(C(=O)OC)C(=O)OC)ccc31)[C@H](c1ccccc1OCCO)N1[C@H](c3ccccc3)[C@H](c3ccccc3)OC(=O)[C@H]1[C@@H]2C(N)=O,i
COc1cccc(S(=O)(=O)N2CCCC2C(=O)O)c1 (stereo not drawn),i
COC(=O)c1ccc(NC(=O)CSc2nnnn2-c2ccccc2OC)cc1,i
COc1ccc(S(=O)(=O)N2CCN(Cc3ccc(OCCO)cc3)CC2)cc1,+
COC(=O)c1ccccc1NC(=O)C(C)Oc1ccc2c(C)cc(=O)oc2c1 (stereo not drawn),i
CC1=C(C(=O)Nc2ccccc2)C(CC(C)C)n2nc(SCc3cccc(C)c3)nc2N1 (stereo not drawn),i
COC(=O)c1c2oc(c1C(=O)OC)C(=O)N(C)Cc1cn(nn1)C[C@@H](C)NC(=O)N[C@H](CO)CC2,i
NC(=O)c1c(NC(=O)C2CC(=O)N(c3ccccc3)C2)sc2c1CCCC2 (stereo not drawn),+
CC1C(=O)C(=O)[C@@H]2O[C@@H]2C1=O (stereo partly drawn),i
COc1ccccc1C1=NN(C(=O)CCC(=O)O)C(c2ccco2)C1 (stereo not drawn),i
CCCn1c(SCC(=O)N2CCOCC2)nnc1-c1ccncc1,i
Cc1ccc(C(=O)Nc2sc3c(c2C#N)CCCC3)cc1S(=O)(=O)N1CCOCC1,i
SMILES,ID4 SMM
O=C(CSc1ncccn1)Nc1ccc(Cl)cc1Cl,i
O=C(CSc1nc2ccccc2[nH]1)Nc1c(Cl)cccc1Cl,i
O=S(=O)(NCc1nc2ccccc2[nH]1)c1ccc(Cl)c(Cl)c1,i
COc1cccc(OCC(=O)Nc2cccc(-c3nnc(-c4ccccc4)o3)c2)c1,i
COc1ccc(-c2cnc3c(c2)C(=O)N([C@H](C)CO)C[C@H](C)[C@H](CN(C)Cc2ccccn2)O3)cc1,i
Cc1cccc(OCC(O)CNC(C)(C)CO)c1C (stereo not drawn),i
C[C@@H]1CN([C@H](C)CO)C(=O)c2cc(NC(=O)CCCN(C)C)ccc2O[C@@H]1CN(C)C(=O)Nc1cccc2ccccc12,i
O=C(CN1CCCCC1)Nc1sc2c(c1C(=O)Nc1ccc(Cl)cc1)CCC2,i
CCc1c(C)sc(NC(=O)c2cc(-c3ccccn3)nc3c(C)cccc23)c1C(=O)N1CCCCC1,i
CC(C)C[C@@H]1NC(=O)[C@@H]2C[C@H](C(=O)O)[C@H](c3cccc(OCCO)c3)N2C1=O,i
C[C@@H]1CN([C@H](C)CO)C(=O)c2cc(-c3cccc(C(=O)N(C)C)c3)cnc2O[C@@H]1CN(C)C,i
C[C@H](CO)N1C[C@H](C)[C@H](CN(C)Cc2ccccc2)OCCCC[C@H](C)Oc2ccc(NS(=O)(=O)c3ccccc3)cc2C1=O,i
O=C(C[C@@H]1CC[C@@H](NS(=O)(=O)c2ccccc2)[C@H](CO)O1)NCCN1CCCCC1,i
CN(CC(=O)Nc1cc(C(F)(F)F)ccc1Cl)S(=O)(=O)c1ccc2ccccc2c1,i
Cn1c(SCC(=O)Nc2c(F)cc(F)cc2Br)nnc1-c1ccco1,+
C[C@@H]1CCCCO[C@H](CN(C)Cc2ccccc2)[C@@H](C)CN([C@@H](C)CO)C(=O)c2cc(NS(=O)(=O)c3ccccc3)ccc2O1,i
Cc1ccc(S(=O)(=O)N2CCN(Cc3ccc(OCCO)cc3)CC2)cc1,i
O=C(Nc1ccc(S(=O)(=O)Nc2ncccn2)cc1)c1ccccc1Oc1ccccc1,i
